In ChEMBL document CHEMBL1961873, “Compounds: GSK PKIS; Assays: Nanosyn kinase panel” (2012):

molecular target: T1, cAMP-dependent protein kinase catalytic subunit PRKX (Homo sapiens) (UniProt P51817); details: at 0.1 µM
T1 sequence (whole entry): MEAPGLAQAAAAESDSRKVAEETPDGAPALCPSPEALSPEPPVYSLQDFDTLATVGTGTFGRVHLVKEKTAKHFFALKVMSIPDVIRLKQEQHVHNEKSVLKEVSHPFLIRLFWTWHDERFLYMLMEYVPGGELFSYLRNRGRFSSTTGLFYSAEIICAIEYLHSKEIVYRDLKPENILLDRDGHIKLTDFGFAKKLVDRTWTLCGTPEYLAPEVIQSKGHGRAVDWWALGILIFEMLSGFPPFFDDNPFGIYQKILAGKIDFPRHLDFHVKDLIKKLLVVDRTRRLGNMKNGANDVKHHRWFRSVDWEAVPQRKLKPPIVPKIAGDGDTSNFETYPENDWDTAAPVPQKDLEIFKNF
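Further: values are mean percent inhibition of PRKX.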

Compound | inhibition [%]
CC(C)(CO)CNC(=O)c1ccc2c(c1)/C(=N/Nc1ccc(S(N)(=O)=O)cc1)C(=O)N2 | 0.91
O=C(Nc1n[nH]c2cc(-c3ccc(F)cc3)ccc12)C1CC1 | 2.23
NC(=O)c1sc(-n2cnc3ccc(C(F)(F)F)cc32)cc1OCc1ccccc1Br | 3.81
CCn1c(-c2nonc2N)nc2ccccc21 | 3.21
c1ccc(-c2nc3n(c2-c2ccc4c(c2)OCO4)CCC3)nc1 | 0.87
CCNC(=O)O[C@H]1CN[C@H](C#Cc2cc3ncnc(Nc4ccc(OCc5cccc(F)c5)c(Cl)c4)c3s2)C1 | -0.14
CCn1c(-c2nonc2N)nc2cnc(Oc3cccc(NC(=O)c4ccc(N(C)C)cc4)c3)cc21 | 12.9
CC(=O)Nc1cccc(C#Cc2cncnc2Nc2ccc(OCc3cccc(F)c3)c(Cl)c2)c1 | 1.66
N#Cc1c(NC(=O)c2ccc(F)cc2)sc2c1CCCC2 | 0.52
CS(=O)(=O)CCNCc1coc(-c2ccc3ncnc(Nc4ccc(OCc5ccccc5)cc4)c3c2)c1 | 1.12
N#Cc1c(NC(=O)CN2CCOCC2)sc2c1CCCC2 | 2.18
NS(=O)(=O)c1ccc(Nc2ncc(-c3ccccc3)o2)cc1 | 2.08
COc1cc(/C=N/Nc2ncnc3[nH]ncc23)ccc1O | 1.69
COC(=O)Nc1nc2ccc(Oc3ccc(NC(=O)Nc4cccc(Cl)c4)cc3)cc2[nH]1 | 0.22
CNC(=O)c1cncc(/C=C/c2ccccc2Cl)c1 | 1.22
COc1cc(N2CCN(C(C)C)CC2)ccc1Nc1nc(Nc2ccc(F)cc2C(N)=O)c2cc[nH]c2n1 | 5.37
Clc1ccc(-c2nn3ncccc3c2-c2ccnc(Nc3ccccc3)n2)cc1 | 2.16

Compound | inhibition [%]
Fc1ccc(-c2nn3ccccc3c2-c2ccncc2)cc1 | 1.41
COc1cc2c(cc1Nc1nc(Nc3ccsc3C(N)=O)c3cc[nH]c3n1)N(C(=O)CN(C)C)CCC2(C)C | 2.19
CN1CCC(n2cnc(-c3ccc(F)cc3)c2-c2ccnc(N)n2)CC1 | 0.51
FC(F)(F)c1cccc(-c2nn3ncccc3c2-c2ccnc(Nc3ccc4c(c3)OCCO4)n2)c1 | 0.27
CC1=C(C(=O)Nc2cc(Cl)c3[nH]ncc3c2)C(c2ccc(C(F)(F)F)cc2)CC(=O)N1 (stereo not drawn) | 44.8
CS(=O)(=O)CCNCc1ccc(-c2ccc3ncnc(Nc4ccc(OCc5ccccc5)c(C(F)(F)F)c4)c3c2)o1 | 2.36
Nc1nc(-c2ccc(F)cc2)c(-c2ccc3ncccc3n2)s1 | 2.61
COc1cc(Nc2nccc(Nc3ccc4c(C)n[nH]c4c3)n2)cc(OC)c1OC | 0.71
CN(C)CCOc1ccc(-c2nc(-c3ccncc3)c(-c3ccc4c(c3)CC/C4=N\O)[nH]2)cc1 | 1.16
CCn1c(-c2nonc2N)nc2c(C#CC(C)(C)O)ncc(OC3CCNCC3)c21 | 74.4
[O-][S+]1CCN(Cc2ccc(-c3ccc4ncnc(Nc5ccc(OCc6cccc(F)c6)c(Cl)c5)c4c3)o2)CC1 | 2.88
COc1ccc(-c2cc(-c3c[nH]nc3-c3ccccn3)ccn2)cc1 | 2.8
Cc1ccc2c(-c3ccnc(Nc4ccccc4)n3)c(-c3ccc(F)cc3)nn2n1 | 1.83
COc1ccc(-c2oc3ncnc(N)c3c2-c2ccc(NC(=O)Nc3cc(C(F)(F)F)ccc3F)cc2)cc1 | 4.23
CCCN(CCS(C)(=O)=O)Cc1ccc(-c2ccc3ncnc(Nc4ccc(OCc5cccc(F)c5)c(Cl)c4)c3c2)o1 | 1.89
CCn1c(-c2nonc2N)nc2c(C#CC(C)(C)O)nc(OC[C@H](N)c3ccccc3)cc21 | 84.2
